Records with an inconclusive call do not appear. Entries that show only a call come without a potency. Active and inactive are the calls of the source. The call rests on the fitted dose curve; in most records, active means well fitted curve in the direction sought with a large enough effect in the repeat runs; inconclusive means weak or mixed curves; inactive means no such curve, though single readings can be large; an effect the other way counts as inactive or inconclusive.
Assays:
[1] = biological target: Cytochrome P450 2C19 (Homo sapiens) (UniProt P33261); assay: Cytochrome P450 Family 2 Subfamily C Member 19 (CYP2C19) small molecule antagonists: luciferase reporter qHTS assay (AID 1671197); further: nearly all actives have a fitted effect of over 65% in size
How it was run: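 Enzyme-substrate mix with proluciferin substrate (P450-Glo CYP2C19 system) preincubated with compounds 10 min at room temperature; NADPH regeneration solution added, 37C for 1 h; detection reagent stops reaction, luminescence read after 20 min. Ketoconazole positive control.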

[2] = biological target: Cytochrome P450 2C9 (Homo sapiens) (UniProt P11712); assay: Cytochrome P450 Family 2 Subfamily C Member 9 (CYP2C9) small molecule antagonists: luciferase reporter qHTS assay (AID 1671198); further: nearly all actives have a fitted effect of over 50% in size
How it was run: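 P450-Glo proluciferin substrate with CYP2C9 enzyme; 10 min RT preincubation, then NADPH regeneration 1 h at 37C; luciferin detection reagent 20 min RT, luminescence in relative luminescence units.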

[3] = biological target: Cytochrome P450 1A2 (Homo sapiens) (UniProt P05177); assay: Cytochrome P450 Family 1 Subfamily A Member 2 (CYP1A2) small molecule antagonists: luciferase reporter qHTS assay (AID 1671199); further: nearly all actives have a fitted effect of over 50% in size
How it was run: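 Luminescence from luciferin formed by CYP1A2 from a proluciferin substrate, read 20 min after detection reagent. Compound was pre-incubated 10 min with enzyme-substrate, and reaction started with NADPH regeneration solution for 1 h at room temperature; furafylline control.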

[4] = biological target: Cytochrome P450 3A4 (Homo sapiens) (UniProt P08684); assay: Cytochrome P450 Family 3 Subfamily A Member 4 (CYP3A4) small molecule antagonists: luciferase reporter qHTS assay (AID 1671201); further: nearly all actives have a fitted effect of over 50% in size
How it was run: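 Room-temperature assay throughout: 10 min compound–enzyme/substrate preincubation, 1 h reaction after NADPH regeneration solution, 20 min detection. Luciferin formed from proluciferin substrate is quantified by luminescence.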

[5] = biological target: Voltage-gated inwardly rectifying potassium channel KCNH2 (Homo sapiens) (UniProt Q12809); assay: Human Ether-a-go-go-Related Gene (hERG) channel small molecule antagonists: fluorescence cell-based qHTS assay (AID 1671200); further: nearly all actives have a fitted effect of over 50% in size
How it was run: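 Cell line hERG-U2OS; dye FluxOR II, 1 h RT dark; Tl+ stimulus; ex 480/em 540 nm, read each second for 2 min.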
Potency means the concentration at half of the fitted maximal effect.

Cytochrome P450 1A2 (Homo sapiens), sequence (P05177 whole entry, looked up): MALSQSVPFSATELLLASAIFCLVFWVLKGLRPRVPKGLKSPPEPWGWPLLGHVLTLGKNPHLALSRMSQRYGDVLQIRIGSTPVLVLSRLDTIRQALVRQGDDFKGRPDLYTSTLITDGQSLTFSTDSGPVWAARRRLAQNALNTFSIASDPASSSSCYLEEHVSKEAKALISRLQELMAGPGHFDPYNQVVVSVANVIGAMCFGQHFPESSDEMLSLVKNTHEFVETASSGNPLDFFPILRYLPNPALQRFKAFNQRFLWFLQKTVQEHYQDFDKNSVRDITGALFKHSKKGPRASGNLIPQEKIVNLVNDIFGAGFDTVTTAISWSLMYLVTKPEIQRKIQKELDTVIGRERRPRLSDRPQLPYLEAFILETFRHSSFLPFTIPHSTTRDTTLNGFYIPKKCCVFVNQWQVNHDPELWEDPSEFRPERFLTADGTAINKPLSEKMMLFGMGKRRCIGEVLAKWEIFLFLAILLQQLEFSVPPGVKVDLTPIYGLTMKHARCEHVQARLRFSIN
Voltage-gated inwardly rectifying potassium channel KCNH2 (Homo sapiens), sequence (Q12809 whole entry, looked up): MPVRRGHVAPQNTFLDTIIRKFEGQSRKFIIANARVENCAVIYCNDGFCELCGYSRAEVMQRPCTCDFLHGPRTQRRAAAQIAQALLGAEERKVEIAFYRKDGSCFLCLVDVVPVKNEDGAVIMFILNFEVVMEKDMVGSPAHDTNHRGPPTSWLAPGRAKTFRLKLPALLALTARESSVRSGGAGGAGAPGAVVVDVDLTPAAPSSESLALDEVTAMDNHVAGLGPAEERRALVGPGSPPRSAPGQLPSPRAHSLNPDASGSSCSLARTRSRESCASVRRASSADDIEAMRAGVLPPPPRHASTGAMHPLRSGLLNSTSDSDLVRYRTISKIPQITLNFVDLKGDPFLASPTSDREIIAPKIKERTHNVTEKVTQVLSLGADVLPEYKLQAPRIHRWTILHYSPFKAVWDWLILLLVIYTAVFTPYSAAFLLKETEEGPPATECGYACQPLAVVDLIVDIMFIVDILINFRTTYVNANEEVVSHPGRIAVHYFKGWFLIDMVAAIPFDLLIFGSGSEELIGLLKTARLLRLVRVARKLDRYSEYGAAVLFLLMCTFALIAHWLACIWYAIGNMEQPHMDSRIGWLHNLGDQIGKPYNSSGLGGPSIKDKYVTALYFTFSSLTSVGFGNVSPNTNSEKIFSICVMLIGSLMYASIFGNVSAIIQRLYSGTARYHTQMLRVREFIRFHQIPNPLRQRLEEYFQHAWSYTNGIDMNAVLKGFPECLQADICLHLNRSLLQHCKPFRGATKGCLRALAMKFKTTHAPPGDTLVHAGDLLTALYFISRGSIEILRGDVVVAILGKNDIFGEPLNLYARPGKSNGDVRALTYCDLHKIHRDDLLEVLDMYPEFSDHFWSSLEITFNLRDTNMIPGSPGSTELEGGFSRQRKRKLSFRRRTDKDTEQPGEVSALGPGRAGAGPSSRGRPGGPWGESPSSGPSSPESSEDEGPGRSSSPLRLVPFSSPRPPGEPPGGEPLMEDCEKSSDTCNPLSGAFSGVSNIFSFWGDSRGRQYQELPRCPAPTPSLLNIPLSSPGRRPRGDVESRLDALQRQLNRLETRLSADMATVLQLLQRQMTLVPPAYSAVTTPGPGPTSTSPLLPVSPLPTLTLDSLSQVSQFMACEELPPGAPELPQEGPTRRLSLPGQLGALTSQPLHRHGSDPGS
Cytochrome P450 2C9 (Homo sapiens), sequence (P11712 whole entry, looked up): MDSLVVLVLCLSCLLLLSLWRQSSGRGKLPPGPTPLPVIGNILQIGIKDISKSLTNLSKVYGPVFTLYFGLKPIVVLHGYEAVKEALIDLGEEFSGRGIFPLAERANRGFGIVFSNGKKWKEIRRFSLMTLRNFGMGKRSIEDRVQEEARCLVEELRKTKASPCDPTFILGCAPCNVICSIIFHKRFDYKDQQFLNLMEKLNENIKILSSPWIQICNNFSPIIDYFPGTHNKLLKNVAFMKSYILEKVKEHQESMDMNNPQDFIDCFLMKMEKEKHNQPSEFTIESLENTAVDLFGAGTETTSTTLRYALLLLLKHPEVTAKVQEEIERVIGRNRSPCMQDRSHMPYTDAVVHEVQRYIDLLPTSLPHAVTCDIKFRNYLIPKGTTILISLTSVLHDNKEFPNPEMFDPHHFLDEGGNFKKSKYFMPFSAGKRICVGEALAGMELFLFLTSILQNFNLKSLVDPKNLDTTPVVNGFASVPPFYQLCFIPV
Cytochrome P450 3A4 (Homo sapiens), sequence (P08684 whole entry, looked up): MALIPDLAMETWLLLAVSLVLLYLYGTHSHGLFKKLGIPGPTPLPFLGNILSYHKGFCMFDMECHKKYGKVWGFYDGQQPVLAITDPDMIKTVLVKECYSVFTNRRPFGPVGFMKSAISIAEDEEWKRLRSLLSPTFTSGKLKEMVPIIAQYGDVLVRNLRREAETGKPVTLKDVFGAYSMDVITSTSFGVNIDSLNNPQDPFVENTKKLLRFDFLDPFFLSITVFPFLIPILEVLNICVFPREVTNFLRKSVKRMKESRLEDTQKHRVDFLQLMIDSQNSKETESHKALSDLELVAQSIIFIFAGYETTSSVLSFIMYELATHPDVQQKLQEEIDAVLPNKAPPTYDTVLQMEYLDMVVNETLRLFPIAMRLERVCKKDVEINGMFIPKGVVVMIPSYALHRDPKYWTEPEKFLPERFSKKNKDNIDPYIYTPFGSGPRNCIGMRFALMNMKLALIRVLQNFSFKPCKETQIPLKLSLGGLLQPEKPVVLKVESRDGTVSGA
Cytochrome P450 2C19 (Homo sapiens), sequence (P33261 whole entry, looked up): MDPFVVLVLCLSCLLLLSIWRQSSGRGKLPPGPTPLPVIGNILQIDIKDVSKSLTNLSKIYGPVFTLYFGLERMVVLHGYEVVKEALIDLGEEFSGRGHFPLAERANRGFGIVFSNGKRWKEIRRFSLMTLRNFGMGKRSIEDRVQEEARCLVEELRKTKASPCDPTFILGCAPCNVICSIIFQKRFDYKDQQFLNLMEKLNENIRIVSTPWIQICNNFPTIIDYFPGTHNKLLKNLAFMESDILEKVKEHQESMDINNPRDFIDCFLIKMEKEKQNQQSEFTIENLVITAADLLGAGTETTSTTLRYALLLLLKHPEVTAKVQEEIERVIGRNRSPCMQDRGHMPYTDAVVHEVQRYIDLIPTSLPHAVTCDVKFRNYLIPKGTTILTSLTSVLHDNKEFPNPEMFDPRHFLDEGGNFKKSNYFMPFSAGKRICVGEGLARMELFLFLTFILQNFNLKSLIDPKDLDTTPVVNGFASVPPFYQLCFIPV

SMILES | Potency [1] | Potency [2] | Potency [3] | Potency [4] | Potency [5]
C=CC(C)(CCC=C(C)C)OC(=O)c1ccccc1 (configuration not stated) | 15.9 µM (active) | 17.8 µM (active) | 39.9 µM (active) | 31.7 µM (active) | 
CC(=O)NCCCS(=O)(=O)O | inactive | inactive |  | inactive | inactive
O=C(O)c1cccc(N(Cc2cccnc2)c2ccc(OC(F)F)c(OC(F)F)c2)c1 | 35.6 µM (active) | 25.2 µM (active) |  | inactive | inactive
CCCCCCCCCCCCCCC1CO1 (configuration not stated) | inactive | inactive |  |  | inactive
Cc1cc(NC(=O)C(=O)O)cc(C)c1Oc1ccc(O)c2c1CCC2 | 25.2 µM (active) | 35.6 µM (active) |  | inactive | inactive
CC(C)c1cccc(C(C)C)c1NC(=O)NS(=O)(=O)c1cc(C(C)(C)O)co1 | 11.2 µM (active) | 35.6 µM (active) |  | inactive | inactive
O=[N+]([O-])c1cccc(Cl)c1Cl | inactive | inactive |  | inactive | inactive
CN1CCN(C2=Nc3ccccc3Sc3ccc(Cl)cc32)CC1 | 21.9 µM (active) |  | inactive |  | 
CC(C(=O)O)c1ccc(-c2ccccc2)c(F)c1 (configuration not stated) | inactive | 25.2 µM (active) |  | inactive | inactive
C=CC(=O)OCCOC(=O)CCC(=O)O | inactive | inactive |  | 31.7 µM (active) | inactive
CC1=CCC(C(C)C)C=C1 (configuration not stated) | 79.6 µM (active) | 50.2 µM (active) |  | 25.2 µM (active) | inactive
CC(C)NCC(O)c1cc(O)cc(O)c1 (configuration not stated) | inactive | inactive |  | inactive | inactive
CCOC(=O)C1=NN(c2ccccc2)C(=O)C1 | inactive | 71 µM (active) |  | inactive | inactive
Cn1c(NCCN(CCO)CCCc2ccc([N+](=O)[O-])cc2)cc(=O)n(C)c1=O | inactive | inactive | inactive | inactive | 
CC(=O)O[C@@H]1C(=O)O[C@@H]2[C@H]1OC(=O)[C@@H]2OC(C)=O | inactive | inactive |  | inactive | inactive
N[C@H]1C(O)O[C@H](CO)[C@H](O)[C@@H]1O (some centres not stated) | inactive | inactive | inactive | inactive | 
O=C(O)c1cn(C2CC2)c2cc(Cl)c(F)cc2c1=O | inactive | inactive |  |  | inactive
Cn1c(N)nc2nc[nH]c2c1=O | inactive | inactive |  |  | inactive
CC(C)(Oc1ccc(Cl)cc1)C(=O)OCCCOC(=O)C(C)(C)Oc1ccc(Cl)cc1 | 3.47 µM (active) | 5.49 µM (active) |  | inactive | 
CC(C)(C)c1ccc(OCC2CO2)cc1 (configuration not stated) | 64.6 µM (active) | 72.4 µM (active) |  | inactive | inactive
CN(c1nccc(=O)[nH]1)C1CCN(c2nc3ccccc3n2Cc2ccc(F)cc2)CC1 | inactive |  |  |  | 2.39 µM (active)
O=C=NC1CCC(CC2CCC(N=C=O)CC2)CC1 (configuration not stated) | 79.6 µM (active) |  | 44.8 µM (active) |  | inactive
CC(C)CCCCCCOC(=O)c1ccc(C(=O)OCCCCCCC(C)C)c(C(=O)OCCCCCCC(C)C)c1 |  | 71 µM (active) | inactive |  | inactive
Nc1nc(CC(=O)O)cs1 |  | inactive | inactive |  | 
CC(C)(C)c1cc(CCC(=O)OCC(COC(=O)CCc2cc(C(C)(C)C)c(O)c(C(C)(C)C)c2)(COC(=O)CCc2cc(C(C)(C)C)c(O)c(C(C)(C)C)c2)COC(=O)CCc2cc(C(C)(C)C)c(O)c(C(C)(C)C)c2)cc(C(C)(C)C)c1O | 33.8 µM (active) |  | 6.75 µM (active) | inactive | inactive
CC(CN)CCCN (configuration not stated) | inactive |  | inactive | 6.33 µM (active) | inactive
